# PubChem BioAssay (Tox21)
# Several values for one entry are separate records, joined by “and”; a condition that tells them apart may be missing. Equal values may be shown once. More than one record can exist for a structure, and the calls need not agree. Activity calls are given as the source filed them. Where a call stands in place of a potency, no number is given. Unless noted, calls come from the whole dose curve; as a rule, active = well fitted curve in the direction sought with a large enough effect in the repeat runs; inconclusive = weak or mixed curves; inactive = no such curve, though single readings can be large; an effect the other way counts as inactive or inconclusive.
# Assays:
# [1] = qHTS assay for identifying genotoxic compounds that show differential cytotoxicity against isogenic chicken DT40 cell lines with known DNA damage response pathways - wild type cell line (AID 743012); note: nearly all actives have a fitted effect of over 60% in size; note: potency is the fitted concentration of half-maximal effect
# Summary of the method: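 Endpoint: CellTiter-Glo luminescence, 30 min RT. Cells: wild type DT40, 300/well. Exposure: compounds in DMSO, 40 h, 37 C/5% CO2, after ~0.5 h pre-incubation.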
# [2] = qHTS assay for identifying genotoxic compounds that show differential cytotoxicity against isogenic chicken DT40 cell lines with known DNA damage response pathways - Rev3 mutant cell line (AID 743014); note: nearly all actives have a fitted effect of over 55% in size; note: potency is the fitted concentration of half-maximal effect
# [3] = qHTS assay for identifying genotoxic compounds that show differential cytotoxicity against isogenic chicken DT40 cell lines with known DNA damage response pathways - Rad54/Ku70 mutant cell line (AID 743015); note: nearly all actives have a fitted effect of over 60% in size; note: potency is the fitted concentration of half-maximal effect
# [4] = qHTS assay to identify small molecule antagonists of the androgen receptor (AR) signaling pathway - cell viability counter screen (AID 743033; note: nearly all actives have a fitted effect of over 45% in size; note: potency is the fitted concentration of half-maximal effect)
# [5] = qHTS assay to identify small molecule antagonists of the thyroid receptor (TR) signaling pathway (AID 743065); note: nearly all actives have a fitted effect of over 55% in size; note: potency is the fitted concentration of half-maximal effect
# Summary of the method: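 GH3.TRE-Luc rat pituitary cells carrying two TR response elements driving luciferase were plated for 4 h, given compound plus 1 nM T3 (final), and incubated 23.5 h at 37 C. ONE-Glo luminescence measured reporter inhibition; CellTiter-Fluor fluorescence tracked cytotoxicity.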
# [6] = qHTS assay to identify small molecule antagonists of the estrogen receptor alpha (ER-alpha) signaling pathway using the BG1 cell line (AID 743080; calls by dose curve;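 note: BG1 cells stimulated with 17beta-estradiol alongside compound; nearly all actives have a fitted effect of over 25% in size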; note: potency is the fitted concentration of half-maximal effect)
# Summary of the method: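 Luciferase inhibition measured with ONE-Glo after 30 min at RT in BG1Luc4E2 cells given test compounds and 17beta-estradiol for 21.5 h at 37 C; CellTiter-Fluor viability read in the same wells beforehand.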
# [7] = qHTS assay to identify small molecule antagonists of the estrogen receptor alpha (ER-alpha) signaling pathway using the BG1 cell line - cell viability counter screen (AID 743081);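 note: compound given together with 17beta-estradiol as the ER stimulus; nearly all actives have a fitted effect of over 45% in size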; note: potency is the fitted concentration of half-maximal effect
# Aromatase (Homo sapiens) = Aromatase (Homo sapiens) (UniProt P11511); assay: qHTS assay to identify aromatase inhibitors (AID 743083); note: nearly all actives have a fitted effect of over 55% in size; note: potency is the fitted concentration of half-maximal effect
# [8] = qHTS assay to identify aromatase inhibitors - cell viability counter screen (AID 743084);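 note: cells stimulated with testosterone during compound exposure; nearly all actives have a fitted effect of over 55% in size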; note: potency is the fitted concentration of half-maximal effect
# [9] = qHTS assay to identify small molecule antagonists of the androgen receptor (AR) signaling pathway using the MDA cell line - cell viability counter screen (AID 743041; note: nearly all actives have a fitted effect of over 45% in size; note: potency is the fitted concentration of half-maximal effect)
# Summary of the method: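 In this qHTS counter assay, fluorescence intensity after CellTiter-Fluor addition indicated viability of MDA-kb2 AR-luc cells given compounds and R1881 for 16 h at 37C.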
# [10] = qHTS assay to identify small molecule antagonists of the thyroid receptor (TR) signaling pathway - cell viability counter screen (AID 743064); note: nearly all actives have a fitted effect of over 50% in size; note: potency is the fitted concentration of half-maximal effect
# Summary of the method: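 Compounds were tested on GH3.TRE-Luc cells in the presence of T3 at 1 nM final. Following 23.5 h at 37 °C, cell viability was quantified by CellTiter-Fluor.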
# [11] = qHTS assay to identify small molecule antagonists of the estrogen receptor alpha (ER-alpha) signaling pathway - cell viability counter screen (AID 743074; calls by dose curve;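 note: HEK293 cells carrying ER-alpha-UAS-bla reporter stimulated with 17beta-estradiol; nearly all actives have a fitted effect of over 45% in size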; note: potency is the fitted concentration of half-maximal effect)
# [12] = target: Estrogen receptor (Homo sapiens) (UniProt P03372); assay: qHTS assay to identify small molecule agonists of the estrogen receptor alpha (ER-alpha) signaling pathway (AID 743075; calls by dose curve;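 note: HEK293 GripTite cells with ER-alpha and UAS-driven beta-lactamase reporter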; note: potency is the fitted concentration of half-maximal effect)
# [13] = target: Androgen receptor (Homo sapiens) (UniProt P10275); assay: qHTS assay to identify small molecule agonists of the androgen receptor (AR) signaling pathway (AID 743036; active = well fitted activation curve with a large enough effect in the signal ratio in the repeat runs, with a control signal flat, not every such curve was filed as active; inconclusive = weak or mixed curves, or effect the other way; inactive = no such curve, though single readings can be large or run the other way; the % refers to the signal ratio)
# Summary of the method: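 Beta-lactamase under UAS control, stably integrated in HEK293 GripTite cells, reports receptor activation. After 16 h compound treatment, cells received FRET substrate for 2 h at room temperature before fluorescence reading.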
# [14] = target: Androgen receptor (Homo sapiens) (UniProt P10275); assay: qHTS assay to identify small molecule agonists of the androgen receptor (AR) signaling pathway using the MDA cell line (AID 743040; note: nearly all actives have a fitted effect of over 20% in size)
# Summary of the method: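 Cell-based luciferase reporter: MDA-kb2, MMTV promoter (AR + GR response elements). 16 h compound exposure at 37C; ONE-Glo, 30 min RT, luminescence.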
# [15] = target: Androgen receptor (Homo sapiens) (UniProt P10275); assay: qHTS assay to identify small molecule antagonists of the androgen receptor (AR) signaling pathway using the MDA cell line (AID 743042)
# Summary of the method: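 MDA-kb2 cells (human breast carcinoma, stably carrying an MMTV-luciferase reporter responsive to AR and GR) were plated at 3,000 cells/well and preincubated 5 hr at 37C, then given compound plus R1881 agonist for 16 h. ONE-Glo luminescence was read.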
# [16] = test system: thyroid hormone receptor (rat, GH3 cells); assay: qHTS assay to identify small molecule agonists of the thyroid receptor (TR) signaling pathway (AID 743066; calls by dose curve)
# [17] = target: Estrogen receptor (Homo sapiens) (UniProt P03372); assay: qHTS assay to identify small molecule antagonists of the estrogen receptor alpha (ER-alpha) signaling pathway (AID 743069; active = well fitted curve in the direction sought with a large enough effect in the signal ratio in the repeat runs, not every such curve was filed as active; inconclusive = weak or mixed curves, or effect the other way; inactive = no such curve, though single readings can be large or run the other way; the % refers to the signal ratio; note: potency is the fitted concentration of half-maximal effect)
# Summary of the method: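 A 17beta-estradiol challenge was applied right after compound transfer to ER-alpha-UAS-bla HEK293 cells previously kept in charcoal-stripped serum. Plates stood 18 hr at 37C and 5% CO2; fluorescence was read following 2 hr FRET substrate loading at room temperature.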
# [18] = target: Estrogen receptor (Homo sapiens) (UniProt P03372); assay: qHTS assay to identify small molecule agonists of the estrogen receptor alpha (ER-alpha) signaling pathway using the BG1 cell line (AID 743079); note: nearly all actives have a fitted effect of over 20% in size
# Androgen receptor (Homo sapiens), sequence (P10275 whole entry, looked up): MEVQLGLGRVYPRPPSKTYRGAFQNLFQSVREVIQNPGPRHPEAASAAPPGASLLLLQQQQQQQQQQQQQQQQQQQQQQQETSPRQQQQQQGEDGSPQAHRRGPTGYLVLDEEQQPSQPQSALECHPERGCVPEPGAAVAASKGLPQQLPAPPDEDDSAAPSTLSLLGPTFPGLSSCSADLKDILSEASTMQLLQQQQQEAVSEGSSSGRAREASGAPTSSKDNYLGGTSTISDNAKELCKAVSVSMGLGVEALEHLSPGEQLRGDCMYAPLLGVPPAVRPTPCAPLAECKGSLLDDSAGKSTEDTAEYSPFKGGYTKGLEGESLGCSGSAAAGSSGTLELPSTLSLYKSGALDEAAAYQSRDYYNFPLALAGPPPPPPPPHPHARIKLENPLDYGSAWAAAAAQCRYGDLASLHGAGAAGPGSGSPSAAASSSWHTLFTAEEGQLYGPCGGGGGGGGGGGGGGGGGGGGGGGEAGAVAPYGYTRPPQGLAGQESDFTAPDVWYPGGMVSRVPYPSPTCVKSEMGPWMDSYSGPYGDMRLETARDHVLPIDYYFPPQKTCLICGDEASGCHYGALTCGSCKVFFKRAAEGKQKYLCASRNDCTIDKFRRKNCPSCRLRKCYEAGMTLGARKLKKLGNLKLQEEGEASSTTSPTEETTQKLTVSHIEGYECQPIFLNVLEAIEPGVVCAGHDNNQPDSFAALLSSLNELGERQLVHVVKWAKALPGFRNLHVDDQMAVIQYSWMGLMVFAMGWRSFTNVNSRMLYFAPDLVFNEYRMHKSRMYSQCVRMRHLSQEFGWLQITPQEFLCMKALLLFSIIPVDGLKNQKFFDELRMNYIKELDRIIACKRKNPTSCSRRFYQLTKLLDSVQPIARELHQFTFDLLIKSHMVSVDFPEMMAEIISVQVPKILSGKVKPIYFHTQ
# Estrogen receptor (Homo sapiens), sequence (P03372 whole entry, looked up): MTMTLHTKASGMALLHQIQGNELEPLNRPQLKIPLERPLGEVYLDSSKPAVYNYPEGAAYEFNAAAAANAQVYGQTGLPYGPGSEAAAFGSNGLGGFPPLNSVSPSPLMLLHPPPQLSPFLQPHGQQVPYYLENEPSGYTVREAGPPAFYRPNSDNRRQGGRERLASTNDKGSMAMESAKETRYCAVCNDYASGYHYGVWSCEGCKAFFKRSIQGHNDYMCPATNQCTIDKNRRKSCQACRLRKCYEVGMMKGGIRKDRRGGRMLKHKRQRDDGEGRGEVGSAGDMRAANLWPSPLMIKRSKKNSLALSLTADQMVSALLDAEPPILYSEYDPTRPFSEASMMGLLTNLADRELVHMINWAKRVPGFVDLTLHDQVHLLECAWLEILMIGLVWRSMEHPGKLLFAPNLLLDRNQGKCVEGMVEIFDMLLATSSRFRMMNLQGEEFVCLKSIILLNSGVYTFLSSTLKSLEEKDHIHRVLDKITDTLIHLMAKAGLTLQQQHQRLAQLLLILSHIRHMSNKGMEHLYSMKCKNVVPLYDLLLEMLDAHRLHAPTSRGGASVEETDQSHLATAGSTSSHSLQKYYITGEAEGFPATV
# Aromatase (Homo sapiens), sequence (P11511 whole entry, looked up): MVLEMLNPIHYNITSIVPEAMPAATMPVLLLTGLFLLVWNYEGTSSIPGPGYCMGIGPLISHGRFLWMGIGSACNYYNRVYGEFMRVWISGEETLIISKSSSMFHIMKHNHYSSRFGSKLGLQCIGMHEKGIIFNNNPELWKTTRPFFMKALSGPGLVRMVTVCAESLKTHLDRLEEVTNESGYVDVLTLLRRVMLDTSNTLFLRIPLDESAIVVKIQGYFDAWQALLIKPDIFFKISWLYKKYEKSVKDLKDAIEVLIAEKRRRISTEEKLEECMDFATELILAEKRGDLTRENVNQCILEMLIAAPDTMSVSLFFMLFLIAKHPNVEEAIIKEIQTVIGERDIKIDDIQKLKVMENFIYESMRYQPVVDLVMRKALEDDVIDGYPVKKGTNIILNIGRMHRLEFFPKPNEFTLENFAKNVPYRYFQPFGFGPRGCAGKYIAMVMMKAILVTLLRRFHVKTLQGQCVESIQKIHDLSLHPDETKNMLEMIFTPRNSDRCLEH
SMILES,Potency [1],Potency [2],Potency [3],Potency [4],Potency [5],Potency [6],Potency [7],Potency (Aromatase (Homo sapiens)),Potency [8],Potency [9],Potency [10],Potency [11],Potency [12],Potency [13],Potency [14],Potency [15],outcome [16],Potency [17],Potency [18]
CCc1nn(C)c(C(=O)NCc2ccc(C(C)(C)C)cc2)c1Cl,0.077 µM (active),0.0863 µM (active),0.0545 µM (active),0.195 µM (active),0.77 µM (active),0.0243 µM (active),30.6 µM (active),61.1 µM (active),61.1 µM (active),,,,,,,,,,
CCCCN(CCCC)C(=S)[S-].CCCCN(CCCC)C(=S)[S-].[Zn+2],inactive,inactive,inactive,inactive,13.3 µM (active) and 9.68 µM (active),,21.1 µM (active) and 38.5 µM (active),inactive,inactive,inactive,18.8 µM (active) and 7.69 µM (active),19 µM (active) and 12.3 µM (active),30.1 µM [inconclusive] (active),,,,,,
O=C(CCl)Nc1ccccc1,10.9 µM (active),10.9 µM (active),5.45 µM (active),,24.3 µM (active),,,43.3 µM (active),27.3 µM (active),54.5 µM (active),24.3 µM (active),,inactive,inactive,inactive,27.3 µM (active),,,
[Cd+2].[Cl-].[Cl-],19.5 µM (active) and 24.3 µM (active),13.8 µM (active) and 27.3 µM (active),13.8 µM (active) and 24.3 µM (active),24.8 µM (active),27.5 µM (active) and 38.6 µM (active),,,54.9 µM (active) and inactive,24.5 µM (active),inactive,24.5 µM (active) and 30.6 µM (active),,,,,,inactive,,
CC[C@H](C)[C@H]1O[C@]2(C=C[C@@H]1C)C[C@@H]1C[C@@H](C/C=C(\C)[C@@H](O[C@H]3C[C@H](OC)[C@@H](O[C@H]4C[C@H](OC)[C@@H](O)[C@H](C)O4)[C@H](C)O3)[C@@H](C)/C=C/C=C3\CO[C@@H]4[C@H](O)C(C)=C[C@@H](C(=O)O1)[C@]34O)O2,18.8 µM (active) and 3.61 µM (active),21.1 µM (active) and 10.2 µM (active),26.6 µM (active) and 6.42 µM (active),inactive,26.6 µM (active) and 3.22 µM (active),inactive,inactive,inactive and 14.4 µM (active),inactive and 18.1 µM (active),,3.22 µM (active),inactive and 25.8 µM (active),inactive,,,,,4.59 µM [inconclusive] (active),inactive
COC12CC[C@@]3(C[C@@H]1C(C)(O)C(C)(C)C)[C@H]1Cc4ccc(O)c5c4[C@@]3(CCN1CC1CC1)[C@H]2O5 (some centres not stated),54.1 µM (active),60.7 µM (active),48.2 µM (active),54.6 µM (active),24.2 µM (active),,inactive,19.2 µM (active),60.7 µM (active),,21.5 µM (active),,inactive,,,,,13.7 µM [inconclusive] (active),
C[C@H]1CC[C@@H]2[C@@H](C)[C@H]3[C@H](C[C@H]4[C@@H]5CC=C6CC(O[C@@H]7O[C@H](CO)[C@H](O)[C@H](O[C@@H]8O[C@H](CO)[C@@H](O)[C@H](O)[C@H]8O)[C@H]7O[C@H]7O[C@@H](C)[C@H](O)[C@@H](O)[C@H]7O)CC[C@]6(C)[C@H]5CC[C@]34C)N2C1 (some centres not stated),26.6 µM (active) and inactive,inactive,26.6 µM (active) and inactive,inactive,,17.8 µM (active),inactive,25.1 µM (active),19.9 µM (active),,18.8 µM (active) and inactive,16.9 µM (active) and inactive,,,,,inactive,inactive,inactive
O=[N+]([O-])c1ccc(Oc2ccc(C(F)(F)F)cc2[N+](=O)[O-])cc1,19.3 µM (active),17.2 µM (active),24.3 µM (active),inactive,,,inactive,inactive,inactive,inactive,inactive,inactive,inactive,,,,inactive,inactive,
O=C(Nc1ccc2[nH]ccc2c1)c1cc2cc(F)ccc2n1Cc1cccc(F)c1,19.3 µM (active),27.3 µM (active),17.2 µM (active),49 µM (active),13.7 µM (active),,inactive,,,,10.9 µM (active),inactive,,,,,,inactive,
CSCCCN=C=S,48.6 µM (active),27.3 µM (active),43.3 µM (active),inactive,,,inactive,,,inactive,inactive,inactive,,,,,inactive,,
COc1ccc(N)cc1N,11.7 µM (active),3.98 µM (active) and 5.87 µM (active),9.99 µM (active) and 7.38 µM (active),16 µM (active) and 18.7 µM (active),,,inactive,12.6 µM (active) and 33 µM (active),12.6 µM (active),inactive,37 µM (active),,,,,,inactive,,
CN(C)CCc1c[nH]c2cccc(O)c12,30.3 µM (active),60.5 µM (active),42.8 µM (active),inactive,,,,,inactive,,inactive,inactive,,,,,inactive,,
ClCc1ccc(Cl)cc1Cl,inactive,inactive,inactive,inactive,inactive,inactive,inactive,inactive,inactive,inactive,inactive,inactive,inactive,,,,inactive,inactive,inactive
CCOP(=O)(NC(C)C)Oc1ccc(SC)c(C)c1 (configuration not stated),7.7 µM (active),18.8 µM (active),40.1 µM (active),,,,,,inactive,inactive,61.1 µM (active),,,,inactive,,,,
Oc1cc(Cl)c(Cl)c(Cl)c1,inactive,inactive,inactive,32.9 µM (active),,inactive,inactive,,,,,,41.4 µM [activator] (active),,inactive,,,,
C1CCC2CCCCC2C1 (configuration not stated),inactive,inactive,inactive,inactive,inactive,inactive,inactive,inactive,inactive,inactive,inactive,inactive,inactive,,,,inactive,inactive,inactive
